# Records with an inconclusive call do not appear. Calls of active or inactive are those of the source. How the source made its calls: active means hit-call score of the fitted dose curve at least 0.9, where 1 is the maximum; inconclusive means response in the unintended direction; inactive means score below 0.9.
# How the values were obtained:
# [1] = molecular target: Collagenase 3 (Homo sapiens) (UniProt P45452); experiment: NVS_ENZ_hMMP13: NovaScreen (NVS) Enzymatic Assay for human Matrix Metalloproteinase-13 (MMP13) (AID 2283182)
# Summary of the method: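 Recombinant MMP13 cleaving fluorescent substrate, cell-free, measured 1 h after dosing. Primary duplicate screen at 25 uM; actives tested in concentration-response up to 50 uM; loss of signal relative to DMSO.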
# [2] = molecular target: human Matrix Metalloproteinase-2 (MMP2), MMP2 (gene 4313) (UniProt P08253); experiment: NVS_ENZ_hMMP2: NovaScreen (NVS) Enzymatic Assay for human Matrix Metalloproteinase-2 (MMP2) (AID 2283184)
# Summary of the method: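 Cell-free recombinant MMP2 activity with a fluorescent substrate, read 1 h after dosing. Primary screen in duplicate at 25 uM; actives then run in concentration series; loss of signal fitted versus DMSO.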
# [3] = molecular target: human Matrix Metalloproteinase-9 (MMP9), MMP9 (gene 4318) (UniProt P14780); experiment: NVS_ENZ_hMMP9: NovaScreen (NVS) Enzymatic Assay for human Matrix Metalloproteinase-9 (MMP9) (AID 2283190);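 further: cell-free recombinant MMP9 protease activity read by fluorescent substrate signal; active means inhibition seen as loss of fluorescence signal versus DMSO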
# Summary of the method: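 Cell-free recombinant MMP9 enzyme activity measured by fluorescence intensity 1 h after dosing. Primary screen in duplicate at 25 uM, actives followed in concentration series; loss of signal relative to DMSO.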
# [4] = molecular target: human Matrix Metalloproteinase-1 (MMP1), MMP1 (gene 4312) (UniProt P03956); experiment: NVS_ENZ_hMMP1: NovaScreen (NVS) Enzymatic Assay for human Matrix Metalloproteinase-1 (MMP1) (AID 2283181)
# Summary of the method: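 Human MMP1 enzyme activity measured by fluorescence 1 h after dosing, cell-free, with a specific substrate. Screened in duplicate at 25 uM; hits (e.g. 30% inhibition) run in concentration-response up to 50 uM; loss of signal versus DMSO.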
# [5] = molecular target: Serine/threonine-protein phosphatase PP1-alpha catalytic subunit (Homo sapiens) (UniProt P62136); experiment: NVS_ENZ_hPPP1CA: NovaScreen (NVS) Enzymatic Assay for human Protein Phosphatase 1 Aatalytic subunit Alpha (PPP1CA) (AID 2283200)
# Summary of the method: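 Recombinant enzyme activity read by fluorescence with electrophoretic mobility shift separating substrate from product, 1.33 h after dosing; loss of signal vs DMSO baseline. Primary screen in duplicate at 25 uM; actives retested in concentration-response up to 50 uM.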
# [6] = molecular target: human Phosphoinositide 3-kinase alpha (PI3Ka), PIK3CA (gene 5290) (UniProt P42336); experiment: NVS_ENZ_hPI3Ka: NovaScreen (NVS) Enzymatic Assay for human Phosphoinositide 3-kinase alpha (PI3Ka) (AID 2283196)
# Summary of the method: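 Recombinant human PI3Kα with fluorescent substrate, 1 h, product separated by electrophoretic mobility shift; 25 uM duplicate screen, hits (e.g., 30% inhibition) retested singly up to 50 uM; loss of signal vs DMSO.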
# [7] = molecular target: Tyrosine-protein phosphatase non-receptor type 11 (Homo sapiens) (UniProt Q06124); experiment: NVS_ENZ_hPTPN11: NovaScreen (NVS) Enzymatic Assay for human Protein Tyrosine Phosphatase Non-receptor Type 11 (PTPN11) (AID 2283202)
# Summary of the method: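 Recombinant human PTPN11 activity on a fluorescent substrate, with substrate/product separated by electrophoretic mobility shift; read 0.5 h after dosing, loss of signal vs DMSO. Duplicate 25 uM screen, then concentration-response up to 50 uM.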
# [8] = molecular target: human Phosphodiesterase 10 (PDE10), PDE10A (gene 10846) (UniProt Q9Y233); experiment: NVS_ENZ_hPDE10: NovaScreen (NVS) Enzymatic Assay for human Phosphodiesterase 10 (PDE10) (AID 2283195)
# Summary of the method: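 Fluorescence/mobility-shift readout of PDE10A enzyme activity, taken 1 h post-dosing. Primary screen in duplicate at 25 uM; actives (e.g. ≥30% inhibition) retested as singleton concentration-response, top concentration 50 uM.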
# [9] = molecular target: human Matrix Metalloproteinase-7 (MMP7), MMP7 (gene 4316) (UniProt P09237); experiment: NVS_ENZ_hMMP7: NovaScreen (NVS) Enzymatic Assay for human Matrix Metalloproteinase-7 (MMP7) (AID 2283183)
# Summary of the method: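 Cell-free fluorescence enzymatic assay read 1 h after compound addition, activity loss analyzed against DMSO. Primary duplicate testing at 25 uM; compounds meeting threshold rerun in singleton concentration-response up to 50 uM.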
# [10] = molecular target: human Phosphodiesterase 4A1 (PDE4A1), PDE4A (gene 5141) (UniProt P27815); experiment: NVS_ENZ_hPDE4A1: NovaScreen (NVS) Enzymatic Assay for human Phosphodiesterase 4A1 (PDE4A1) (AID 2283191)
# Summary of the method: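 Cell-free recombinant human PDE4A1 with fluorescent substrate; product separated by electrophoretic mobility shift, 1 h. Screened at 25 uM, then up to 50 uM in concentration-response; loss of signal fitted against DMSO.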
# [11] = molecular target: human MET Proto-Oncogene, Receptor Tyrosine Kinase (MET), MET (gene 4233) (UniProt P08581); experiment: NVS_ENZ_hMet: NovaScreen (NVS) Enzymatic Assay for human MET Proto-Oncogene, Receptor Tyrosine Kinase (MET) (AID 2283180)
# Summary of the method: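 Cell-free MET kinase assay using recombinant protein and fluorescent substrate, with mobility-shift separation; read 1 h after dosing. Primary duplicate at 25 uM; actives in singleton concentration-response to 50 uM maximum. Signal loss versus DMSO.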
# [12] = molecular target: human p21 Activated Kinase 4 (PAK4), PAK4 (gene 10298) (UniProt O96013); experiment: NVS_ENZ_hPAK4: NovaScreen (NVS) Enzymatic Assay for human p21 Activated Kinase 4 (PAK4) (AID 2283189)
# Summary of the method: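 Cell-free recombinant human PAK4 activity assay; fluorescent substrate and product separated by electrophoretic mobility shift, read 1 h after dosing. Initially tested in duplicate at 25 uM, relative to DMSO baseline.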
# PPP2CA (gene 5515) = PPP2CA (gene 5515) (UniProt P67775); experiment: NVS_ENZ_hPPP2CA: NovaScreen (NVS) Enzymatic Assay for human Protein Phosphatase 2 Aatalytic subunit Alpha (PPP2CA) (AID 2283199)
# Summary of the method: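 Recombinant human PPP2CA with fluorescent substrate; product separated from substrate by electrophoretic mobility shift, read 1.33 h after dosing. Duplicate single-point at 25 uM, then singleton concentration-response up to 50 uM; loss of signal versus DMSO.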
# [13] = molecular target: Tyrosine-protein phosphatase non-receptor type 12 (Homo sapiens) (UniProt Q05209); experiment: NVS_ENZ_hPTPN12: NovaScreen (NVS) Enzymatic Assay for human Protein Tyrosine Phosphatase Non-receptor Type 12 (PTPN12) (AID 2283204)
# Summary of the method: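 Single-concentration duplicates (25 uM) preceded singleton concentration-response up to 50 uM for chemicals passing threshold. Cell-free recombinant PTPN12 activity was read 1.33 h after dosing via fluorescence after mobility-shift separation; loss of signal versus DMSO.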
# [14] = molecular target: human Protein Tyrosine Phosphatase Non-receptor Type 1 (PTPN1), PTPN1 (gene 5770) (UniProt P18031); experiment: NVS_ENZ_hPTPN1: NovaScreen (NVS) Enzymatic Assay for human Protein Tyrosine Phosphatase Non-receptor Type 1 (PTPN1) (AID 2283201)
# Summary of the method: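 Cell-free fluorogenic-substrate activity assay on recombinant enzyme, read 1.33 h after dosing by fluorescence and electrophoretic mobility shift; loss of signal vs DMSO baseline. Primary screen in duplicate at 25 uM, hits then run in concentration-response up to 50 uM.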
# [15] = molecular target: human Protein Phosphatase, Mg2+/Mn2+ Dependent 1A (PPM1A), PPM1A (gene 5494) (UniProt P35813); experiment: NVS_ENZ_hPPM1A: NovaScreen (NVS) Enzymatic Assay for human Protein Phosphatase, Mg2+/Mn2+ Dependent 1A (PPM1A) (AID 2283198)
# Summary of the method: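 Cell-free recombinant PPM1A phosphatase assay with fluorescent substrate, read 1 h after dosing by electrophoretic mobility shift. Chemicals screened in duplicate at 25 uM, then in concentration-response up to 50 uM; loss of activity versus DMSO.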
# [16] = molecular target: human Phosphodiesterase 5 (PDE5), PDE5A (gene 8654) (UniProt O76074); experiment: NVS_ENZ_hPDE5: NovaScreen (NVS) Enzymatic Assay for human Phosphodiesterase 5 (PDE5) (AID 2283194)
# Summary of the method: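 Recombinant human PDE5 with specific substrate, read 1 h after dosing by fluorescence with electrophoretic mobility-shift separation of substrate and product. Initial single-concentration duplicate screen at 25 uM, actives followed in concentration series; loss of activity versus DMSO.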
# [17] = molecular target: human Matrix Metalloproteinase-3 (MMP3), MMP3 (gene 4314) (UniProt P08254); experiment: NVS_ENZ_hMMP3: NovaScreen (NVS) Enzymatic Assay for human Matrix Metalloproteinase-3 (MMP3) (AID 2283185)
# Summary of the method: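 Cell-free recombinant human MMP3 activity, fluorescence intensity read 1 h after dosing. Primary screen duplicate at 25 uM, actives retested in concentration series; loss of signal vs DMSO baseline.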
# [18] = molecular target: human NIMA (Never In Mitosis Gene A)-Related Kinase 2 (NEK2), NEK2 (gene 4751) (UniProt P51955); experiment: NVS_ENZ_hNEK2: NovaScreen (NVS) Enzymatic Assay for human NIMA (Never In Mitosis Gene A)-Related Kinase 2 (NEK2) (AID 2283188)
# Summary of the method: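 Cell-free NEK2 enzyme activity after 1 h exposure, read by fluorescence with electrophoretic mobility shift separating substrate and product. Primary screen in duplicate at 25 uM; actives then run as concentration series. Loss of signal versus DMSO scored.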
# [19] = molecular target: cAMP-dependent protein kinase catalytic subunit alpha (Homo sapiens) (UniProt P17612); experiment: NVS_ENZ_hPKA: NovaScreen (NVS) Enzymatic Assay for human Protein Kinase A (PKA) (AID 2283192)
# Summary of the method: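 Recombinant human PKA with specific fluorescent substrate, product separated by electrophoretic mobility shift, read 1 h after dosing. Primary screen at 25 uM in duplicate; actives then run in concentration-response up to 50 uM, activity relative to DMSO.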
# Serine/threonine-protein phosphatase PP1-alpha catalytic subunit (Homo sapiens), sequence (P62136 whole entry, looked up): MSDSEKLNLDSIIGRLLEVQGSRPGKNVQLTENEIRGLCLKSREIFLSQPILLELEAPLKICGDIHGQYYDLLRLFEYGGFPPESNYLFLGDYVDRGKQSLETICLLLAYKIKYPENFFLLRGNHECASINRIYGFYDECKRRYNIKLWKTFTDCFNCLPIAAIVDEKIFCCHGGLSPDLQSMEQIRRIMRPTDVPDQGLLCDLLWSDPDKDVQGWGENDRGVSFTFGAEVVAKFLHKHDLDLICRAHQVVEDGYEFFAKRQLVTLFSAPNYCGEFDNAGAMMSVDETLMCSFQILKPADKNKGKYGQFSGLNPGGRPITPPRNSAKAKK
# human Matrix Metalloproteinase-7 (MMP7), MMP7 (gene 4316), sequence (P09237 whole entry, looked up): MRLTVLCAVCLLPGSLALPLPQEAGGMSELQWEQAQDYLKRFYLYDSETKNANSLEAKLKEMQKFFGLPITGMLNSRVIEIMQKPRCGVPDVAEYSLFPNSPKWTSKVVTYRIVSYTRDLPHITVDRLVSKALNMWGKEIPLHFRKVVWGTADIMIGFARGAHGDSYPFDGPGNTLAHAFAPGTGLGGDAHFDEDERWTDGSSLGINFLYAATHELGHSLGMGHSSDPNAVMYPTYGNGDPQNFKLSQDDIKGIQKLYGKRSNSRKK
# human Matrix Metalloproteinase-2 (MMP2), MMP2 (gene 4313), sequence (P08253 whole entry, looked up): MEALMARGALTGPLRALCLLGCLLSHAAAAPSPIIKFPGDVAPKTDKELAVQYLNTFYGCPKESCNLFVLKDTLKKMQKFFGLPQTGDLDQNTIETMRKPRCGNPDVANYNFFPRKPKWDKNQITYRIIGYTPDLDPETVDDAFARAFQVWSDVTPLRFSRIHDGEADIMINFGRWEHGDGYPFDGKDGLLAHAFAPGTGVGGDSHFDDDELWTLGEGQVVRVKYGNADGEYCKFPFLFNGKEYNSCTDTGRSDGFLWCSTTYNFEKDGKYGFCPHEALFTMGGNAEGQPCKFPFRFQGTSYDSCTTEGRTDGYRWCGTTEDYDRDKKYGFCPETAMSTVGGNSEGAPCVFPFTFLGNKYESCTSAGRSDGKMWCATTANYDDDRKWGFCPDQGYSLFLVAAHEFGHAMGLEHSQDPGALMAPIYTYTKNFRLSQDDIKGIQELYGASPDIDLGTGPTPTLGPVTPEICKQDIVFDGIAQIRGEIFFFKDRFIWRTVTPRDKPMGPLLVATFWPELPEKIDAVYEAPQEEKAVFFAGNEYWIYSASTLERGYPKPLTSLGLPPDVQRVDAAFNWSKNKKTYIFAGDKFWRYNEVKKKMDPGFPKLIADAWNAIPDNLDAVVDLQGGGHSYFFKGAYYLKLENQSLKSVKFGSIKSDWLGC
# Tyrosine-protein phosphatase non-receptor type 12 (Homo sapiens), sequence (Q05209 whole entry, looked up): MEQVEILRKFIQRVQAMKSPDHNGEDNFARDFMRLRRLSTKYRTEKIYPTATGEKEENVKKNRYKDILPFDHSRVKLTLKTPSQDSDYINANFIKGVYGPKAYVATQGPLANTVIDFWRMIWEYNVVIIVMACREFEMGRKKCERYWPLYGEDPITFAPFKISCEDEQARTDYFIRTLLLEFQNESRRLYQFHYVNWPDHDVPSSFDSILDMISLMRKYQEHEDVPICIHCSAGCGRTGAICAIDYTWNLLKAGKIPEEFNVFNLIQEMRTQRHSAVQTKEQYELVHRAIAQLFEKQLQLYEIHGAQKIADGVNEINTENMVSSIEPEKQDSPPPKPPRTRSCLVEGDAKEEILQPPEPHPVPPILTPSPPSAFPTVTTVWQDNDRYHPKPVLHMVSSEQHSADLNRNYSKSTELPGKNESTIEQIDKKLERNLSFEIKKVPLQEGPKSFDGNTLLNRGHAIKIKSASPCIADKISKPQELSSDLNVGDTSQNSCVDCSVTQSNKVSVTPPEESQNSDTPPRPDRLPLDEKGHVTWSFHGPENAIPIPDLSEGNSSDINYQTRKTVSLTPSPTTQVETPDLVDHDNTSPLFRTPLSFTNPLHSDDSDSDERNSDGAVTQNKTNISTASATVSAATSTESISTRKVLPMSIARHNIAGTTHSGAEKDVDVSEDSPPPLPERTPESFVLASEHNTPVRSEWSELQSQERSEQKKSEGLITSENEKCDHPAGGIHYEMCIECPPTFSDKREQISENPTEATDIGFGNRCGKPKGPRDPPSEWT
# human Phosphoinositide 3-kinase alpha (PI3Ka), PIK3CA (gene 5290), sequence (P42336 whole entry, looked up): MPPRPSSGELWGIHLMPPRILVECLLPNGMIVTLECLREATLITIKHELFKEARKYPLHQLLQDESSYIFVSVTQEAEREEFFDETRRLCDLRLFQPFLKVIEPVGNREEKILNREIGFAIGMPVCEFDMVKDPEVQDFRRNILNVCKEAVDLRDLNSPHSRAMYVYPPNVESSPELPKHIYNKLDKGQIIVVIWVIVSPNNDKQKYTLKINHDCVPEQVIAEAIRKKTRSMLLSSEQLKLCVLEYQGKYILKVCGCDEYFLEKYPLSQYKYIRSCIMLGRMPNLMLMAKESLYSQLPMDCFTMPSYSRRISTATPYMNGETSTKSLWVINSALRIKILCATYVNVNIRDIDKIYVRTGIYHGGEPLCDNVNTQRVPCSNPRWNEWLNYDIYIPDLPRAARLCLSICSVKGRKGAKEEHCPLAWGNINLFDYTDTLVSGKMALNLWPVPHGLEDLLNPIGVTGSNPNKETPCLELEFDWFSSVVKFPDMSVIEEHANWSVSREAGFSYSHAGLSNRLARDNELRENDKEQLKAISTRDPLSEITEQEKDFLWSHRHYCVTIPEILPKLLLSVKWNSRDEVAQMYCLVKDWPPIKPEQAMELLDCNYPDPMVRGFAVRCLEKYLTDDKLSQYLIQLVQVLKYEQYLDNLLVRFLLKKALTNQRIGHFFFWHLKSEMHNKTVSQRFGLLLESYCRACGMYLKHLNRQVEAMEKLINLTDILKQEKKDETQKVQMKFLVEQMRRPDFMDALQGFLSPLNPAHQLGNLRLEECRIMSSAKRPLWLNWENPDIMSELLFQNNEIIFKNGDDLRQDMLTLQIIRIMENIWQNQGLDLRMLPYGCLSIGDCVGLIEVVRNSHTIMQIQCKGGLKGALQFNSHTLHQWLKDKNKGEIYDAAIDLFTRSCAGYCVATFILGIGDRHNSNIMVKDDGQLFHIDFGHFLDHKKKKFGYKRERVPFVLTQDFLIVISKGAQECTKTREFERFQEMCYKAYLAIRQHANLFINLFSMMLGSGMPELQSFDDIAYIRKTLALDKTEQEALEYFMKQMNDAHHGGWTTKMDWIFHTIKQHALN
# Tyrosine-protein phosphatase non-receptor type 11 (Homo sapiens), sequence (Q06124 whole entry, looked up): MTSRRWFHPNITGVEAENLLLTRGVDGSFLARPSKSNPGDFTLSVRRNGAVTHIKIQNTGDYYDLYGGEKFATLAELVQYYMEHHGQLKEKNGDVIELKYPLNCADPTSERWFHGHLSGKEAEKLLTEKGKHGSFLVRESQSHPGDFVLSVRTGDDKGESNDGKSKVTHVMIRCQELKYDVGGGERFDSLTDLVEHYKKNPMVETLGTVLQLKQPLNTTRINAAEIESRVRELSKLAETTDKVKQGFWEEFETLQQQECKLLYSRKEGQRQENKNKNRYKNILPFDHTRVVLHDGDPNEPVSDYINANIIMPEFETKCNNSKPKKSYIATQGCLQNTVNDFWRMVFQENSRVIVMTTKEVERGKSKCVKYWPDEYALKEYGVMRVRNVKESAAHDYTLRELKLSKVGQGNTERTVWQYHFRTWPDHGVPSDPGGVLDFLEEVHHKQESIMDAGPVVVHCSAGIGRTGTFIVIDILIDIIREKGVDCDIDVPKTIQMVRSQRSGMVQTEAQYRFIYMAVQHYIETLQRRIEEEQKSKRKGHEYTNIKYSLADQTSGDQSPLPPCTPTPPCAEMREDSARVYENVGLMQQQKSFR
# human Matrix Metalloproteinase-9 (MMP9), MMP9 (gene 4318), sequence (P14780 whole entry, looked up): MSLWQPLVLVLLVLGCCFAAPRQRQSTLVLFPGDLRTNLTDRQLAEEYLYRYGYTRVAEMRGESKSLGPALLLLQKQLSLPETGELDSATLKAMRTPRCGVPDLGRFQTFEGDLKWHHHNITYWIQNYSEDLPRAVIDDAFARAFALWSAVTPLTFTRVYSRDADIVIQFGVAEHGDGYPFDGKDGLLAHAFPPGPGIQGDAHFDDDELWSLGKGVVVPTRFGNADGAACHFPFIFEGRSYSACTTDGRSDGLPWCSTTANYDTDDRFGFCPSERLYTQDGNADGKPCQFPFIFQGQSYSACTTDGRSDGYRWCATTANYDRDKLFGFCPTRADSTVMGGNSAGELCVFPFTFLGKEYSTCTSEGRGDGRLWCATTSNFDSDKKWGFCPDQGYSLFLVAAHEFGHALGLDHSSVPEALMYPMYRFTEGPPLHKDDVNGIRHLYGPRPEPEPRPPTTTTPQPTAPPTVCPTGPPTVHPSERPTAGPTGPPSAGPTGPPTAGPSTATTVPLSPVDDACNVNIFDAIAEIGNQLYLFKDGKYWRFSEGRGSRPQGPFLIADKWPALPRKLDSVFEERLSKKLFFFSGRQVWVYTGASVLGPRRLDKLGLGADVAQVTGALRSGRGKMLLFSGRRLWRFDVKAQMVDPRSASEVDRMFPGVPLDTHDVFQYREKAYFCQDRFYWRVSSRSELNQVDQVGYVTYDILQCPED
# PPP2CA (gene 5515), sequence (P67775 whole entry, looked up): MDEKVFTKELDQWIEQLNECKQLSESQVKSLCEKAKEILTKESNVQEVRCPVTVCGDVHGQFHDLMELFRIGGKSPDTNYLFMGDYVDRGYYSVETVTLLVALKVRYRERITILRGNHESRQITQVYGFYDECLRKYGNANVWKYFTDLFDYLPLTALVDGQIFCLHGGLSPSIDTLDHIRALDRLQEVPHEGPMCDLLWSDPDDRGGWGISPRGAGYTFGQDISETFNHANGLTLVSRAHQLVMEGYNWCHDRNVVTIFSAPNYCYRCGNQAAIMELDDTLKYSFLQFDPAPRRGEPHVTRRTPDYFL
compound,measurement,setting,value
CC(Cc1ccc(OCC(=O)O)cc1)NCC(O)c1csc(C(F)(F)F)n1 (stereo not given),outcome,[1],inactive
same,AC50,[2],2.3 µM (active)
same,outcome,[3],inactive
CCCN(CCC)c1c([N+](=O)[O-])cc(C(C)C)cc1[N+](=O)[O-],AC50,[4],8.62 µM (active)
CC(C)(C)c1ccc(O)cc1,outcome,[5],inactive
CC1(C)CN=C(NN=C(/C=C/c2ccc(C(F)(F)F)cc2)/C=C/c2ccc(C(F)(F)F)cc2)NC1,AC50,[6],14.1 µM (active)
same,AC50,[7],13.4 µM (active)
CCN(CC)c1ccccc1,outcome,[1],inactive
Cc1cc(C)c(C(=O)P(=O)(c2ccccc2)c2ccccc2)c(C)c1,AC50,[8],0.687 µM (active)
CSC(C)(C)C=NO,outcome,[9],inactive
same,AC50,[2],7.52 µM (active)
same,outcome,[10],inactive
same,outcome,[6],inactive
CCOP(=S)(OCC)SCSCC,outcome,[9],inactive
same,outcome,[2],inactive
Nc1ccc(Cl)cc1,outcome,[3],inactive
CCOC(=O)c1ccccc1C(=O)OCC,outcome,[5],inactive
CC(C)(C)OOC(C)(C)C,outcome,[11],inactive
same,outcome,[12],inactive
same,outcome,PPP2CA (gene 5515),inactive
same,outcome,[5],inactive
same,outcome,[7],inactive
same,outcome,[13],inactive
O=P(OCC(Br)CBr)(OCC(Br)CBr)OCC(Br)CBr (stereo not given),AC50,[3],4.32 µM (active)
Cc1ccc(O)cc1C,AC50,[4],4.79 µM (active)
ClC1=C(Cl)C2(Cl)C3C(Cl)C(Cl)CC3C1(Cl)C2(Cl)Cl (stereo not given),outcome,[6],inactive
same,outcome,[14],inactive
same,outcome,[13],inactive
O=C(O)C(Cl)Cl,outcome,[15],inactive
same,outcome,[13],inactive
O=[N+]([O-])c1cc(Cl)ccc1Cl,outcome,[8],inactive
O=P1(N(CCCl)CCCl)NCCCO1 (stereo not given),outcome,[13],inactive
O=c1ssc(Cl)c1Cl,outcome,[7],inactive
same,outcome,[13],inactive
N#C/C=C/c1ccccc1,outcome,[8],inactive
[N-]=[N+]=[N-],outcome,[16],inactive
ClC(Cl)(Cl)c1ccccc1,outcome,PPP2CA (gene 5515),inactive
O=[N+]([O-])c1ccccc1,outcome,[17],inactive
CCCCC(CC)COP(=O)(Oc1ccccc1)Oc1ccccc1 (stereo not given),AC50,[3],2.08 µM (active)
Cc1ccc2c(c1N)C(=O)c1ccccc1C2=O,AC50,[8],5.53 µM (active)
same,outcome,[6],inactive
CCCCN(CCCC)N=O,outcome,[9],inactive
same,outcome,[6],inactive
Cc1c([N+](=O)[O-])cc2c(c1[N+](=O)[O-])C(C)(C)CC2(C)C,AC50,[3],7.49 µM (active)
CCC1(c2ccccc2)C(=O)N=C(O)NC1=O (stereo not given),AC50,[2],15.4 µM (active)
same,outcome,[3],inactive
COP(=O)(O)OC,AC50,[3],9.97 µM (active)
Nc1cc2c3c(c1)C(c1ccccc1)=N[C@@H](NC(=O)c1cccnc1)C(=O)N3CC2,AC50,[16],17.9 µM (active)
CC(Cl)CN(C)C (stereo not given),outcome,[8],inactive
c1nc[nH]n1,outcome,[2],inactive
CCOc1ccc(C(C)(C)COCc2cccc(Oc3ccccc3)c2)cc1,outcome,[9],inactive
same,AC50,[2],36 µM (active)
same,outcome,[18],inactive
same,outcome,[19],inactive
same,outcome,[15],inactive

# From PubChem BioAssay (EPA / NIEHS)
